Laboratory results as given in PubChem BioAssay (Tox21).
A number with no mark means an inactive call. Inconclusive results are not listed. Entries that show only a call come without a potency. The source made the active and inactive calls. Unless noted, calls come from the whole dose curve; as a rule, active = well fitted curve in the direction sought with a large enough effect in the repeat runs; inconclusive = weak or mixed curves; inactive = no such curve, though single readings can be large; an effect the other way counts as inactive or inconclusive.

Key:
[1] = molecular target: Luciferin 4-monooxygenase (Photinus pyralis) (UniProt P08659); assay: qHTS assay to identify small molecule inhibitors of firefly luciferase (AID 1224835); note: nearly all actives have a fitted effect of over 25% in size; note: potency is the fitted concentration of half-maximal effect
Outline: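 Quantitative HTS format; KM concentrations of both substrates. Purified P. pyralis FLuc activity quantified from luminescence images.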

[2] = qHTS assay to identify small molecule agonists of the constitutive androstane receptor (CAR) signaling pathway - cell viability counter screen (AID 1224836); note: nearly all actives have a fitted effect of over 45% in size; note: potency is the fitted concentration of half-maximal effect
Outline: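 Using CellTiter-Fluor, viability of HepG2 cells harbouring hCAR and CYP2B6-2.2kb was measured following 23 h incubation with a 15-concentration compound series plus PK11195 (0.75 uM final).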

[3] = qHTS assay to identify small molecule antagonists of the constitutive androstane receptor (CAR) signaling pathway - cell viability counter screen (AID 1224837); note: nearly all actives have a fitted effect of over 45% in size; note: potency is the fitted concentration of half-maximal effect
Outline: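 Counter screen run in HepG2-CYP2B6-hCAR cells: 4 hr settle, compound titration (15 concentrations) with 50 nM CITCO, 23 hr at 37 C/5% CO2, CellTiter-Fluor fluorescence.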

[4] = molecular target: Nuclear receptor subfamily 1 group I member 3 (Homo sapiens) (UniProt Q14994); assay: qHTS assay to identify small molecule antagonists of the constitutive androstane receptor (CAR) signaling pathway (AID 1224838);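 note: HepG2 cells stably expressing hCAR with CYP2B6 luciferase reporter stimulated by CITCO; nearly all actives have a fitted effect of over 40% in size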; note: potency is the fitted concentration of half-maximal effect
Outline: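 Cell line: HepG2 double-stable for hCAR and CYP2B6-2.2kb reporter. Agonist: CITCO, 50 nM final. Compounds: 15 concentrations, 24 h, 37 C. Detection: ONE-Glo luminescence.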

[5] = molecular target: Nuclear receptor subfamily 1 group I member 3 (Homo sapiens) (UniProt Q14994); assay: qHTS assay to identify small molecule agonists of the constitutive androstane receptor (CAR) signaling pathway (AID 1224839); note: nearly all actives have a fitted effect of over 15% in size; note: potency is the fitted concentration of half-maximal effect;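 for activation: HepG2 cells stably carrying human CAR and a CYP2B6 luciferase reporter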
Outline: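 Double-stable HepG2 cells (hCAR, CYP2B6-2.2kb) seeded 4 h before compound addition. Exposure 24 h with 0.75 uM PK11195 final. Luciferase detected by ONE-Glo.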

[6] = qHTS assay to identify small molecule agonists of the estrogen related receptor signaling pathway with the pleiotropic PPARgamma coactivator (PGC) from Tox21 10K library (AID 1224842); note: nearly all actives have a fitted effect of over 15% in size
Outline: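 PGC/ERR reporter cells (NTP line) were seeded 2,000 per well, rested 6 h at 37 C/5% CO2, then pin-dosed with compounds in DMSO for 18 h at 37 C; luciferase read by One-Glo luminescence after 30 min at room temperature.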

[7] = molecular target: Thyrotropin receptor (Homo sapiens) (UniProt P16473); assay: qHTS assay to identify small molecule agonists of the thyroid stimulating hormone receptor (TSHR) signaling pathway (AID 1224843; calls by dose curve; note: nearly all actives have a fitted effect of over 45% in size; note: potency is the fitted concentration of half-maximal effect)
Outline: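 Cell line HEK293 with TSHR; density 800/well. Exposure 30 min RT. Readout HTRF cAMP (cAMP-d2/anti-cAMP-cryptate), 1 h RT before reading.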

[8] = qHTS assay to identify small molecule agonists of H2AX (AID 1224845; active = well fitted activation curve with a large enough effect in the signal ratio in the repeat runs, not every such curve was filed as active; the % refers to the signal ratio)
Outline: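 Wild-type CHO-K1 cells plated overnight, then exposed 3 hr at 37C to compounds at 15 concentrations (0.76% DMSO). Lysed, then HTRF anti-pH2AX(S139)-cryptate/anti-H2AX-d2 detection after 24 hr at room temperature; emissions 665 and 620 nm.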

[9] = qHTS assay to identify small molecule agonists of H2AX - cell viability counter screen (AID 1224847; calls by dose curve; note: nearly all actives have a fitted effect of over 30% in size; note: potency is the fitted concentration of half-maximal effect)
Outline: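 Quantitative HTS viability measurement: CHO-K1 wild-type cells in serum (10% FBS) medium, short 3 hr drug exposure at 37C with 0.76% DMSO, CellTiter-Glo luminescent detection.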

[10] = qHTS assay to identify small molecule agonists of the estrogen related receptor (ERR) signaling pathway from Tox21 library (AID 1224849; calls by dose curve; note: nearly all actives have a fitted effect of over 15% in size); settings: ERR reporter cell line, ONE-Glo luciferase, 18 h; at 92.4 µM (top of the series) unless noted
Outline: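 Screening used an NTP-provided ERR luciferase cell line. Compounds in DMSO were added 6 h after seeding and left 18 h at 37 C before a 30 min ONE-Glo step and luminescence reading.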

[11] = qHTS RealTime-Glo MT Cell Viability Assay in HepG2 cells - 24 hour (AID 1224867); note: nearly all actives have a fitted effect of over 50% in size; note: potency is the fitted concentration of half-maximal effect
Outline: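 Real-time, nonlytic viability: 600 HepG2 cells/well mixed with NanoLuc enzyme plus prosubstrate; 5 h settle, compound (DMSO) added by pintool; luminescence monitored over 40 h at 37 C.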

[12] = qHTS RealTime-Glo MT Cell Viability Assay in HEK293 cells - 32 hour (AID 1224868); note: nearly all actives have a fitted effect of over 50% in size; note: potency is the fitted concentration of half-maximal effect
Outline: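 Cells + reagent dispensed (600 cells/well, HEK293) → 5 h at 37 C/5% CO2 → 23 nL compound in DMSO pinned → 40 h at 37 C → luminescence read at 0, 8, 16, 24, 32, 40 h.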

[13] = A CellTox Green Cytotoxicity Assay to monitor cytotoxicity in HEK293 cells - 0 hour (AID 1224869); note: nearly all actives have a fitted effect of over 50% in size
Outline: (§1)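 Fluorescence intensity, read at 0, 8, 16, 24, 32 and 40 h of compound treatment, reflected dye binding to DNA of dead HEK293 cells; compounds (23 nL, DMSO) were added 5 h after plating cells with reagent.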

[14] = qHTS RealTime-Glo MT Cell Viability Assay in HepG2 cells - 40 hour (AID 1224870); note: nearly all actives have a fitted effect of over 50% in size; note: potency is the fitted concentration of half-maximal effect
Outline: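 HepG2 cells mixed with RealTime-Glo MT reagents (NanoLuc plus cell-permeant prosubstrate) were seeded at 600 cells/well, incubated 5 h at 37 C/5% CO2, then pinned with compounds in DMSO; nonlytic luminescence tracked viability during 40 h treatment.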

[15] = A CellTox Green Cytotoxicity Assay to monitor cytotoxicity in HEK293 cells - 40 hour (AID 1224871); note: nearly all actives have a fitted effect of over 45% in size; note: potency is the fitted concentration of half-maximal effect
Outline: as §1

[16] = qHTS assay to identify small molecule antagonists of the estrogen related receptor signaling pathway with the pleiotropic PPARgamma coactivator (PGC) from Tox21 10K library - cell viability counter screen (AID 1224840; active = well fitted cell-killing curve with a large enough effect in the repeat runs, not every such curve was filed as active; note: nearly all actives have a fitted effect of over 40% in size)
Outline: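 Following seeding of 2,000 PGC/ERR cells/well and 6 hours' incubation, test compounds were delivered in DMSO. The plates then sat 17.5 hours at 37 C before a fluorogenic live-cell protease reagent (CellTiter-Fluor) was read after 30 min.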

[17] = qHTS assay to identify small molecule agonists of the hypoxia (HIF-1) signaling pathway - cell viability counter screen (AID 1224844; calls by dose curve; note: nearly all actives have a fitted effect of over 50% in size; note: potency is the fitted concentration of half-maximal effect)
Outline: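 Cells (HRE-bla ME-180, 2,000 per well) sat 5 hrs at 37C, got compound for 17 hrs, were read for CCF4-AM FRET, and were finally lysed with CellTiter-Glo for a 30 min room-temperature luminescence read.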

[18] = qHTS assay to identify small molecule agonists of the hypoxia (HIF-1) signaling pathway (AID 1224846; active = well fitted activation curve with a large enough effect in the signal ratio in the repeat runs, not every such curve was filed as active; the % refers to the signal ratio)
Outline: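 A low-serum medium (0.5% dialyzed FBS) holding 2,000 HRE-bla ME-180 cells per well is preincubated for 5 hrs, dosed with compounds by pintool, and kept a further 17 hrs at 37C, 5% CO2 before CCF4-AM FRET detection of beta-lactamase.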

[19] = qHTS assay to identify small molecule antagonists of the estrogen related receptor signaling pathway with the pleiotropic PPARgamma coactivator (PGC) from Tox21 10K library (AID 1224841; call rule not given here; note: potency is the fitted concentration of half-maximal effect)
Outline: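 qHTS antagonist format: PGC/ERR cells, 2k/well, compound in DMSO by pin transfer after 6 h attachment, 18 h treatment at 37 C, One-Glo luminescence read at 30 min.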

[20] = qHTS assay to identify small molecule antagonists of the estrogen related receptor (ERR) signaling pathway from Tox21 library (AID 1224848)
Outline: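 Screening used an ERR reporter line supplied by NTP, exposed for 18 h at 37 C to library compounds delivered in DMSO. Signal was luciferase luminescence developed with ONE-Glo at room temperature for 30 min.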

Sequence of Nuclear receptor subfamily 1 group I member 3 (Homo sapiens) (Q14994 whole entry, looked up): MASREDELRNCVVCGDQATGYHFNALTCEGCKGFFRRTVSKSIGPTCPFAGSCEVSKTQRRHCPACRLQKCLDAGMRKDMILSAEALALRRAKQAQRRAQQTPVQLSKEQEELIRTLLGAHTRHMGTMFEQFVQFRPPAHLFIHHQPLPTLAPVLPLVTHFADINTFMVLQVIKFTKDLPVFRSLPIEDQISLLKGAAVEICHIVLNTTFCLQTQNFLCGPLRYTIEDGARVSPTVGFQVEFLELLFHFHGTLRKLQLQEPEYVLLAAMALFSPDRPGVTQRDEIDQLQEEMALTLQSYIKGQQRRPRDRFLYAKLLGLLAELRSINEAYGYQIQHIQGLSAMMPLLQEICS
Sequence of Thyrotropin receptor (Homo sapiens) (P16473 whole entry, looked up): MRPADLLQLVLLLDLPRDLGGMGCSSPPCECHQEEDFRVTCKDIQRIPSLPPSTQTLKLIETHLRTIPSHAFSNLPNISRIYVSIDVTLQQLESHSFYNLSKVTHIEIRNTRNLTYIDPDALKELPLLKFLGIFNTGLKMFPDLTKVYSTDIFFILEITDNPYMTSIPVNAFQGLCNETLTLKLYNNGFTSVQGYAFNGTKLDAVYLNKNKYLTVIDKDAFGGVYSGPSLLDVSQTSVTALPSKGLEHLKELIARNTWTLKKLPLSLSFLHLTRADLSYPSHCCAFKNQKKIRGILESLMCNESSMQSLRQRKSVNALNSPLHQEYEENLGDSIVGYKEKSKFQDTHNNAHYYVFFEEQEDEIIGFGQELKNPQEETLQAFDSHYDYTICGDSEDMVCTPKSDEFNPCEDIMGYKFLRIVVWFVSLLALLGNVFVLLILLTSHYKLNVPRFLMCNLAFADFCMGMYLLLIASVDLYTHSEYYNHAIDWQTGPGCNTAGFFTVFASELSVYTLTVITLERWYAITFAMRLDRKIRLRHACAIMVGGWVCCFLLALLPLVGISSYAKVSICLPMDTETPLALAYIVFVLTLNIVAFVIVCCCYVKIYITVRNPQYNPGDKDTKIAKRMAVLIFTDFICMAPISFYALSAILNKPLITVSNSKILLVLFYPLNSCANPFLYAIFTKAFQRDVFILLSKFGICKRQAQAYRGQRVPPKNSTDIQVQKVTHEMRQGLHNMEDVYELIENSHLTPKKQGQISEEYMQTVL
Sequence of Luciferin 4-monooxygenase (Photinus pyralis) (P08659 whole entry, looked up): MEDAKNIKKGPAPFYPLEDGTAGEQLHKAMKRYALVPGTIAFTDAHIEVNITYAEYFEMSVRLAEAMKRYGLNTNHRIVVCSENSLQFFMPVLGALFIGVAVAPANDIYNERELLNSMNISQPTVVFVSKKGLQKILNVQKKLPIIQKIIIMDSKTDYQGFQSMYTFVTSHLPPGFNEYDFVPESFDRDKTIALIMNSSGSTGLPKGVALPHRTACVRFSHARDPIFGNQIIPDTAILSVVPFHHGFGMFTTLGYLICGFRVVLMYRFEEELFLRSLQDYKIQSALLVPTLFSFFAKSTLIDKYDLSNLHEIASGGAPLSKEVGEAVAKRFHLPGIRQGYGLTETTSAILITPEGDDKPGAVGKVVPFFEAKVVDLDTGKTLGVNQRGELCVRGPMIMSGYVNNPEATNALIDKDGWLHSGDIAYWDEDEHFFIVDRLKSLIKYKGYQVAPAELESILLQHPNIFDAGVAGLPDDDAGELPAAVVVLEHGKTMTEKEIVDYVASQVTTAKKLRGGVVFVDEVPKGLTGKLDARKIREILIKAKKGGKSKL

SMILES	Potency [1]	Potency [2]	Potency [3]	Potency [4]	Potency [5]	Potency [6]	Potency [7]	Potency [8]	Potency [9]	activity change, positive = activation [10]	Potency [11]	Potency [12]	Potency [13]	Potency [14]	Potency [15]	Potency [16]	Potency [17]	outcome [18]	Potency [19]	Potency [20]
C1CC(COCC2CO2)CCC1COCC1CO1 (stereo unspecified)	inactive	inactive	inactive	inactive	inactive	inactive	inactive	inactive	inactive	-24.4%	inactive	inactive	inactive	inactive	inactive	–	–	–	–	–
c1ccc2c(c1)CCC2	inactive	inactive	inactive	inactive	inactive	–	inactive	inactive	inactive	–	inactive	inactive	–	inactive	inactive	inactive	inactive	inactive	–	–
Cn1cnc2ncnc(N)c21	inactive	inactive	inactive	inactive	inactive	–	inactive	inactive	–	–	inactive	inactive	–	inactive	inactive	inactive	inactive	inactive	–	–
CCN(CC)CCNc1ccc(CO)c2sc3ccccc3c(=O)c12	inactive	7.5 µM (active)	7.5 µM (active)	2.66 µM (active)	inactive	–	–	inactive	inactive	-56.6% [at 42.5 µM]	23.9 µM (active)	16.9 µM (active)	inactive	21.3 µM (active)	23.9 µM (active)	–	26.8 µM (active)	–	8.41 µM (active)	13.3 µM (active)
CC(=O)Oc1ccc(C2(c3ccc(OC(C)=O)cc3)Oc3ccccc3NC2=O)cc1	inactive	inactive	inactive	16.8 µM (active)	inactive	–	inactive	inactive	inactive	–	inactive	–	inactive	inactive	inactive	inactive	inactive	–	–	–
COc1cccc(O)c1	inactive	inactive	inactive	inactive	inactive	–	–	inactive	inactive	–	inactive	inactive	inactive	–	inactive	inactive	inactive	inactive	–	–
C=C1C(C)(C)[C@@]2(Cl)C(Cl)[C@]1(Cl)C(Cl)(Cl)C2(Cl)Cl (stereo partly specified)	inactive	inactive	inactive	inactive	21.3 µM (active)	inactive	13.4 µM (active)	–	–	-68%	–	–	–	–	–	–	48.1 µM (active)	–	53.5 µM (active)	60 µM (active)
CN(C)CCN1CCOCC1	inactive	inactive	inactive	inactive	inactive	–	inactive	inactive	inactive	–	inactive	inactive	–	inactive	inactive	inactive	inactive	inactive	–	–
CCCCCCCCC(C)=O	inactive	inactive	inactive	inactive	inactive	–	inactive	inactive	–	–	inactive	inactive	–	–	inactive	inactive	inactive	inactive	–	–
COc1ccc(C#N)cc1	inactive	inactive	inactive	inactive	inactive	–	–	inactive	inactive	–	inactive	inactive	inactive	inactive	inactive	inactive	–	inactive	–	–
CCOCN(C(=O)CS(=O)(=O)O)c1c(C)cccc1CC	inactive	inactive	inactive	inactive	inactive	–	inactive	inactive	–	–	–	inactive	inactive	–	inactive	inactive	inactive	inactive	–	–
CCCCCCS	inactive	inactive	inactive	inactive	inactive	–	inactive	inactive	–	–	–	inactive	inactive	inactive	inactive	inactive	–	inactive	–	–
Oc1ccc(-c2ccc(O)cc2)cc1	40.2 µM (active)	inactive	inactive	inactive	17.3 µM (active)	inactive	inactive	–	–	-24.2%	inactive	–	inactive	inactive	inactive	–	49.3 µM (active)	inactive	inactive	–
CC(=O)O[C@@H]1C[C@@H]2CC[C@@]1(C)C2(C)C	inactive	inactive	inactive	inactive	inactive	–	inactive	inactive	–	–	inactive	inactive	inactive	–	inactive	inactive	inactive	inactive	–	–
O=C1NCCN1CCN1CCC(c2cn(-c3ccc(F)cc3)c3ccc(Cl)cc23)CC1	inactive	11.9 µM (active)	11.9 µM (active)	11.9 µM (active)	inactive	–	–	–	49.2 µM (active)	-56.2% [at 42.5 µM]	23.9 µM (active)	21.3 µM (active)	inactive	26.8 µM (active)	23.9 µM (active)	–	–	inactive	inactive	13.3 µM (active)
CCCC(O)C(O)CO (stereo unspecified)	inactive	inactive	inactive	inactive	inactive	–	inactive	inactive	–	–	inactive	inactive	inactive	inactive	inactive	inactive	inactive	inactive	–	–
